Compounds with a hit are over-represented: about 1.8% of the library has one in this group of screens.
GSTO1 inh: GSTO1 inhibition, counter-screen for RBBP9 inhibitors | P78417 | recombinant GSTO1, activity-based probe fluorescence polarization | inhibition, % at 5.96 µM | actives 1.1% (n = 300,000) | AID 1974;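 active means inhibition above the campaign mean inhibition plus 3 SD, cut at about 35% in these data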;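 further: 0% = GSTO1-1 with DMSO and 100% = wells lacking GSTO1-1 enzyme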
PME-1 primary: PME-1 (human) inhibition. Q9Y570. recombinant PME-1, FP-Rh probe fluorescence polarization. inhibition, % at 5.9 µM. actives 0.53% (n = 320,000). AID 2130;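 active means inhibition above the campaign mean of all compounds plus 3 SD, cut at about 26% in these data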;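 further: competitive labeling of PME-1 active site by serine hydrolase directed probe; 0% = PME-1 with DMSO and 100% = wells lacking PME-1 enzyme; inhibitors block probe labeling so polarization falls and inhibition rises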
LYPLA2 inh: LYPLA2 (human) inhibition in PME1 counter-screen; inhibition, % at 5.9 µM; O95372; recombinant LYPLA2, FP-Rh probe fluorescence polarization; actives 0.38% (n = 320,000);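 active means inhibition above the screen-wide mean plus 3 SD, limit set per campaign, cut at about 26% in these data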;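 further: 0% = LYPLA2 with DMSO and 100% = wells lacking LYPLA2 enzyme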
PAD4 inh: PAD4 (human) enzyme inhibition; AID 485272; recombinant PAD4, RCA probe fluorescence polarization; inhibition, % at 6.36 µM; actives 0.41% (n = 330,000);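 active means percent inhibition above a cutoff equal to the mean of all tested compounds plus 3 SD, cut at about 15% in these data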;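 further: 0% = PAD4 with RCA probe and DMSO and 100% = probe without PAD4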
Target sequence (Q9UM07 whole entry, looked up): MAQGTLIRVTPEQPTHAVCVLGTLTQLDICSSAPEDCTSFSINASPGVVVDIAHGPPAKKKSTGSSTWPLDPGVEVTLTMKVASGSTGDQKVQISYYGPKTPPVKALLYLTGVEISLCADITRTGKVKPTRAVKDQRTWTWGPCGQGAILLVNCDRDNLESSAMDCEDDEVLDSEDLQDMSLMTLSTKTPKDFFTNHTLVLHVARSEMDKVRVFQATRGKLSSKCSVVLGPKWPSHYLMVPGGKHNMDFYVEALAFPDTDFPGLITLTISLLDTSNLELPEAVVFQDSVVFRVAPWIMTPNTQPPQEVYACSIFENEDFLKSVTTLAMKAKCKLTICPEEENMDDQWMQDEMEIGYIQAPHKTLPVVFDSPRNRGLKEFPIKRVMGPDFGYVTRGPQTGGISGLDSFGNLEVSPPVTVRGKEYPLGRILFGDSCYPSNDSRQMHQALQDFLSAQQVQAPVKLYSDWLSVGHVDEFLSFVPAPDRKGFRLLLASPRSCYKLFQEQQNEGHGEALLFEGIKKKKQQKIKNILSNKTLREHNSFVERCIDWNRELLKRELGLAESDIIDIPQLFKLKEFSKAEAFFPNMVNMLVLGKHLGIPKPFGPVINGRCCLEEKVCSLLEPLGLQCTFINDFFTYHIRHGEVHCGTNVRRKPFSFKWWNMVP
Fam108B inh: blocks mouse Fam108B hydrolase in RBBP9 counter-screen; inhibition, % at 9.51 µM; actives 0.33% (n = 300,000); recombinant Fam108B, FP-Rh probe fluorescence polarization;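 active means inhibition above the screen mean inhibition plus 3 SD, computed separately per campaign, cut at about 18% in these data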;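 further: inhibitors lower polarization as less probe binds the enzyme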
LYPLA1 inh: counter-screen for PME1 inhibitors: inhibitors of human LYPLA1; inhibition, % at 5.9 µM; O75608; AID 2174; actives 0.16% (n = 320,000); recombinant LYPLA1, FP-Rh probe fluorescence polarization;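 active means inhibition above the mean of all tested compounds plus 3 SD, set per campaign, cut at about 14% in these data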;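 further: inhibitors block serine hydrolase probe labeling of LYPLA1 so polarization falls; 0% = enzyme with DMSO and 100% = wells lacking LYPLA1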
Fam108b inh conf: Fam108b (mouse) hydrolase inhibition, confirmation assay; recombinant Fam108b, FP-Rh probe fluorescence polarization; shares compounds with Fam108B inh; AID 1978; actives 44% (n = 930); inhibition, % at 9.51 µM;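 active means inhibition above a limit from the primary screen, the mean over all compounds plus 3 SD, cut at about 19% in these data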;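 further: 0% = median of active Fam108b wells and 100% = catalytically dead S170A mutant; inhibitors free the probe so polarization falls as inhibition rises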
Fam108b ABPP HTS: inhibits mouse Fam108b in gel-based ABPP. recombinant Fam108b, fluorophosphonate probe. inhibition, % at 20 µM. shares compounds with Fam108B inh. actives 44% (n = 260); in the data active means inhibition above about 40%
An asterisk follows results filed as active; nt = no result given; + = active, no number.

SMILES | GSTO1 inh | PME-1 primary | LYPLA2 inh | PAD4 inh | Fam108B inh | LYPLA1 inh | Fam108b inh conf | others
CCOC(=O)c1ccc(NC(=O)CN2C(=O)CN(C(C)=O)C2=S)cc1 | 4 | 3 | 3 | 5 | 0 | 4 | nt
COc1ccc2[nH]c(C)c(C(=O)CN(C)CC3OCCO3)c2c1 | 5 | 3 | 0 | -1 | 1 | 1 | nt
Clc1ccc(C2Nc3cccc4cccc(c34)N2)cc1Cl | 24 | 15 | -5 | -4 | 24* | -5 | 21*
Cc1ccc2nc(CSc3nc(C)ccc3C#N)[nH]c2c1 | -2 | 4 | 4 | -2 | 42* | -6 | 40* | Fam108b ABPP HTS=55*
O=C(NCCN1CCOCC1)c1cccc(S(=O)(=O)N(Cc2ccccc2)c2ccccc2)c1 | 10 | 1 | -6 | 0 | 1 | -4 | nt
CN(Cc1ccccc1)C(=O)c1ccc(NC(=O)c2ccccc2)cc1 | 1 | 7 | 1 | -8 | 0 | -4 | nt
O=C(Nc1cccc(-c2csc(Nc3ccccc3)n2)c1)c1cc([N+](=O)[O-])cc(C(F)(F)F)c1 | -5 | 31* | -5 | 1 | 37* | -16 | 21*
O=C(Nc1cccc(-c2csc(Nc3ccc(Cl)cc3)n2)c1)c1cc([N+](=O)[O-])cc(C(F)(F)F)c1 | -5 | 35* | 6 | 3 | 59* | -20 | 68* | Fam108b ABPP HTS=100*
COc1ccc2nc(SCC(=O)Nc3ccc4c(c3)OCCO4)[nH]c2c1 | 8 | 4 | -1 | 0 | 3 | -2 | nt
Cc1cc(C(C#N)c2ccc(Cl)cc2)c(Cl)cc1NC(=O)c1cc(I)cc(I)c1O (centres undefined) | -5 | 40* | -1 | -3 | 25* | -12 | 42* | Fam108b ABPP HTS=45*
CCN(CC)c1ccc(/C=N/Nc2nc3ccccc3[nH]2)c(O)c1 | -22 | 7 | 7 | -11 | 21* | -4 | 19*
Cc1cc(NC(=O)CCC(=O)N(CC(=O)NC2CCCC2)c2ccc(F)c(Cl)c2)no1 | 0 | -4 | 0 | -2 | 1 | -2 | nt
COc1ccccc1NC(=O)C(C)OC(=O)CC1CCCCC1 (centres undefined) | nt | 5 | 2 | -8 | nt | 0 | nt
CCOc1cc(C2Nc3cccc4cccc(c34)N2)ccc1O | 23 | 23 | -17 | -17 | 63* | -31 | 24*
CC(=O)Nc1ccc(NC(=O)CSc2nnc(-c3cc(C)[nH]n3)n2N)cc1 | 0 | -1 | -2 | -4 | 0 | -2 | nt
COc1ccc(CC(NC(C)=O)C(=O)NC2CCN(S(=O)(=O)c3ccc(NC(C)=O)cc3)CC2)c(OC)c1 (centres undefined) | 1 | -2 | -8 | 2 | -2 | -1 | nt
N#C/C(=C\c1coc2ccc(O)cc2c1=O)C(=O)Nc1nc2ccccc2s1 | -51 | -12 | -11 | -27 | 44* | -16 | -39
O=C(O)c1cc(N/N=C/c2c(O)ccc3ccccc23)ccc1Cl | 21 | 31* | 4 | 7 | 19* | 4 | 19*
O=C1COc2ccc(S(=O)(=O)N3CCC(C(=O)NCc4ccccc4)CC3)cc2N1 | -2 | 5 | 1 | -5 | 1 | 0 | nt
Oc1c(Br)cc(Br)c(/C=N/n2c(-c3ccccc3)n[nH]c2=S)c1Br | -15 | 38* | 6 | -6 | 19* | 2 | 16
Cc1ccc(Cl)cc1N1CCN(C(=O)CNC(=O)c2ccc(Br)o2)CC1 | nt | -2 | 0 | -2 | nt | -1 | nt
Oc1ccccc1C1Nc2cccc3cccc(c23)N1 | 19 | 46* | 2 | -6 | 60* | -12 | 31* | Fam108b ABPP HTS=85*
Cc1ccc(N=Cc2c(O)c3ccccc3oc2=O)cc1F | -3 | 1 | 5 | 2 | 3 | 2 | nt
CN(C)S(=O)(=O)c1cccc(NC(=S)N/N=C/c2cc(Br)ccc2O)c1 | -55 | 38* | -15 | 0 | 29* | -16 | 3
Cn1c(C(C#N)C2=C(Cl)C(=O)N(c3ccccc3)C2=O)nc2ccccc21 (centres undefined) | 3 | 14 | 14 | 7 | 25* | 3 | 17
SMILES | GSTO1 inh | PME-1 primary | LYPLA2 inh | PAD4 inh | Fam108B inh | LYPLA1 inh | Fam108b inh conf | others
COc1cc(OC)c(OC)cc1/C=N/Nc1nc2ccccc2[nH]1 | 8 | -19 | -2 | 3 | 11 | 1 | nt
CCOc1cc(Br)c(CN2C(=O)NC3(CCCCCC3)C2=O)cc1OCC | 0 | -1 | 3 | -4 | -4 | 1 | nt
CCOC(=O)c1c(C)n(-c2ccc(C)cc2)c2c(CC(C)=O)c(Br)c(OC)c(O)c12 | 2 | -1 | -1 | -6 | 2 | 0 | nt
Cc1noc(C)c1COc1ccc(C(=O)N2CCN(c3ccccc3F)CC2)cc1 | 1 | -2 | 18 | 1 | -3 | 0 | nt
O=C(Nc1ccc(-c2csc(Nc3ccc(Cl)cc3)n2)cc1)c1cc([N+](=O)[O-])cc(C(F)(F)F)c1 | 0 | 9 | -9 | 1 | 29* | -17 | -5
Cc1ccc(S(=O)(=O)NCC(=O)N2CCOCCOCCOCC2)cc1 | 10 | -5 | 0 | 5 | 2 | 3 | nt
COc1ccc(-c2cc(-c3ccc(OC)c(OC)c3)n[nH]2)c(O)c1 | -20 | 11 | -1 | 0 | 20* | -9 | 6
COc1cccc(=O)c2c(C)n(-c3ccc(C(=O)O)cc3)c(C)c12 | 30 | -17 | 2 | 3 | 18* | 0 | 1
COc1ccc(OC)c(Nc2nc(-c3sc(NC(=O)c4ccccc4)nc3C)cs2)c1 | -5 | 21 | -8 | -14 | 19* | -15 | 16
CCCCCC(=O)Nc1nc(C)c(-c2csc(Nc3ccc(Cl)cc3)n2)s1 | -4 | 25 | -5 | -5 | 20* | -19 | 13
COc1ccc(OC)c(NC(=O)COc2ccc3c(c2)CCC3)c1 | nt | -30 | 4 | -7 | nt | 1 | nt
COc1ccccc1Oc1ccc(N2CC(C(=O)OCC(=O)c3ccccc3)CC2=O)cc1 (centres undefined) | -3 | -3 | 5 | -1 | 3 | 13 | nt
Cc1c(NC(=O)Nc2ccc(Cl)c(Cl)c2)sc(=S)n1C | -11 | 30* | 11 | 1 | 32* | -7 | 25*
CSC[C@@H]1NC(=S)N(c2ccc(C)cc2)C1=O | 15 | 60* | 20 | -14 | 31* | 10 | 50* | Fam108b ABPP HTS=40*
C#CCn1cc(/C=N/Nc2nc3ccccc3[nH]2)c2ccccc21 | -4 | 25 | 6 | 3 | 30* | 4 | 21*
COc1ccc(Nc2nc3ccccc3nc2NS(=O)(=O)c2cccs2)c(OC)c1 | 5 | 0 | -9 | -3 | 23* | 0 | 13

Source: PubChem (The Scripps Research Institute Molecular Screening Center)
